Measurements from PubChem BioAssay (Tox21).
Values joined by “and” are separate entries in the source; they are usually repeats but may differ in a detail not shown here. Equal values may be shown once. Records with an inconclusive call do not appear. Where a call stands in place of a potency, no number is given. Some compounds were tested as several samples or in several runs, with calls that do not always agree. Active and inactive are the calls of the source. Unless noted, the call rests on the fitted dose curve; in most records, active means well fitted curve in the direction sought with a large enough effect in the repeat runs; inconclusive means weak or mixed curves; inactive means no such curve, though single readings can be large; an effect the other way counts as inactive or inconclusive. Residues, ends and D or L forms follow the SMILES beside them.

Experiments:
[1] = qHTS assay to identify aromatase inhibitors - cell viability counter screen (AID 743084); details: MCF-7 aro ERE viability, CellTiter-Fluor, 24 h; series mostly up to 70.3 µM;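 further: cells stimulated with testosterone during compound exposure; nearly all actives have a fitted effect of over 55% in size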; further: potency means the concentration at half of the fitted maximal effect
[2] = molecular target: Aryl hydrocarbon receptor (Homo sapiens) (UniProt P35869); assay: qHTS assay to identify small molecule that activate the aryl hydrocarbon receptor (AhR) signaling pathway (AID 743085); details: HepG2 AhR-luc (HG2L7.5c1), luciferase, 24 h; series mostly up to 70.3 µM; further: nearly all actives have a fitted effect of over 15% in size; further: potency means the concentration at half of the fitted maximal effect;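 on activation: HG2L7.5c1 human HepG2 liver cells with stably integrated DRE-driven firefly reporter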
Procedure, shortened: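 A multiplexed format paired cell viability (CellTiter-Fluor fluorescence) with AhR-dependent luciferase output (ONE-Glo luminescence) in the same wells of HepG2 DRE-luc cells after 24 h compound exposure at 37C.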

[3] = molecular target: Peroxisome proliferator-activated receptor gamma (Homo sapiens) (UniProt P37231); assay: qHTS assay to identify small molecule agonists of the peroxisome proliferator-activated receptor gamma (PPARg) signaling pathway (AID 743094; active means well fitted activation curve with a large enough effect in the signal ratio in the repeat runs, not every such curve was filed as active; the % refers to the signal ratio); details: HEK293H PPARg-UAS-bla, beta-lactamase FRET ratio, 17 h; series mostly up to 57 µM
Procedure, shortened: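 Following 5 h plating at 37C, PPARg-bla HEK293H cells receive compound or DMSO for 17 h; fluorescence intensity is recorded after LiveBLAzer B/G loading for 1 h at room temperature.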

[4] = qHTS assay to identify small molecule that activate the aryl hydrocarbon receptor (AhR) signaling pathway - cell viability counter screen (AID 743086); details: HepG2-AhR-luc viability, CellTiter-Fluor, 24 h; series mostly up to 70.3 µM; further: nearly all actives have a fitted effect of over 45% in size; further: potency means the concentration at half of the fitted maximal effect
Procedure, shortened: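 Cytotoxicity counter screen: CellTiter-Fluor signal (30 min, 37 C) in 4000 HepG2 cells/well carrying the DRE-luciferase reporter, following 24 h compound exposure at 37 C.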

[5] = qHTS assay for small molecule agonists of the antioxidant response element (ARE) signaling pathway (AID 743202; active means well fitted activation curve with a large enough effect in the signal ratio in the repeat runs, not every such curve was filed as active; the % refers to the signal ratio; further: potency means the concentration at half of the fitted maximal effect); details: HepG2 ARE-bla reporter, beta-lactamase FRET, 16 h; series mostly up to 73.3 µM
Procedure, shortened: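 An ARE-responsive beta-lactamase gene stably integrated in HepG2 cells serves as reporter. After 5 h plating and 16 h compound incubation at 37 C, fluorescence of the B/G FRET substrate was measured.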

[6] = qHTS assay for small molecule agonists of the antioxidant response element (ARE) signaling pathway - cell viability counter screen (AID 743203; calls by dose curve; further: nearly all actives have a fitted effect of over 55% in size; further: potency means the concentration at half of the fitted maximal effect); details: ARE-bla HepG2 viability, CellTiter-Glo luminescence, 16 h; series mostly up to 73.3 µM
Procedure, shortened: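 Compounds in DMSO were pinned onto ARE-bla HepG2 cells plated 5 hrs earlier at 2,000 cells/well. Sixteen hours later at 37C/5% CO2, CellTiter-Glo was added and luminescence measured after 30 min at room temperature.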

[7] = qHTS assay for small molecule activators of the heat shock response signaling pathway - cell viability counter screen (AID 743209); details: HSE-bla HeLa viability, CellTiter-Glo luminescence, 5 h; series mostly up to 62.6 µM; further: nearly all actives have a fitted effect of over 50% in size; further: potency means the concentration at half of the fitted maximal effect
Procedure, shortened: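 Counter screen for cytotoxicity in HeLa HSE-bla reporter cells. Treatment was 5 h at 37 C; viability was detected by luminescent ATP assay (CellTiter-Glo) in the same wells as the beta-lactamase read.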

[8] = qHTS assay for small molecule activators of the heat shock response signaling pathway (AID 743210; active means well fitted activation curve with a large enough effect in the signal ratio in the repeat runs, with a control signal flat, not every such curve was filed as active; the % refers to the signal ratio;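 further: HeLa cells with beta-lactamase reporter driven by heat shock elements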); details: HeLa HSE-bla reporter, beta-lactamase ratio, 5 h; series mostly up to 62.6 µM
Procedure, shortened: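 In HSE-bla HeLa cells, 5 h compound incubation (37 C) precedes addition of LiveBLAzer B/G substrate; after 2.5 h at room temperature, fluorescence intensity indicates reporter induction.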

[9] = qHTS assay to identify small molecule antagonists of the peroxisome proliferator-activated receptor gamma (PPARg) signaling pathway - cell viability counter screen (AID 743194); details: PPARg-bla HEK293H viability, CellTiter-Glo luminescence, 17 h, co-treated with 50 nM rosiglitazone; series mostly up to 62.6 µM; further: nearly all actives have a fitted effect of over 55% in size; further: potency means the concentration at half of the fitted maximal effect
Procedure, shortened: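 Viability was measured as CellTiter-Glo luminescence in GeneBLAzer PPARg UAS-bla HEK293H cells. These cells had been exposed 17 h at 37 C to compounds together with rosiglitazone at 50 nM final, with the beta-lactamase readout taken in the same wells.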

Sequence of Aryl hydrocarbon receptor (Homo sapiens) (P35869 whole entry, looked up): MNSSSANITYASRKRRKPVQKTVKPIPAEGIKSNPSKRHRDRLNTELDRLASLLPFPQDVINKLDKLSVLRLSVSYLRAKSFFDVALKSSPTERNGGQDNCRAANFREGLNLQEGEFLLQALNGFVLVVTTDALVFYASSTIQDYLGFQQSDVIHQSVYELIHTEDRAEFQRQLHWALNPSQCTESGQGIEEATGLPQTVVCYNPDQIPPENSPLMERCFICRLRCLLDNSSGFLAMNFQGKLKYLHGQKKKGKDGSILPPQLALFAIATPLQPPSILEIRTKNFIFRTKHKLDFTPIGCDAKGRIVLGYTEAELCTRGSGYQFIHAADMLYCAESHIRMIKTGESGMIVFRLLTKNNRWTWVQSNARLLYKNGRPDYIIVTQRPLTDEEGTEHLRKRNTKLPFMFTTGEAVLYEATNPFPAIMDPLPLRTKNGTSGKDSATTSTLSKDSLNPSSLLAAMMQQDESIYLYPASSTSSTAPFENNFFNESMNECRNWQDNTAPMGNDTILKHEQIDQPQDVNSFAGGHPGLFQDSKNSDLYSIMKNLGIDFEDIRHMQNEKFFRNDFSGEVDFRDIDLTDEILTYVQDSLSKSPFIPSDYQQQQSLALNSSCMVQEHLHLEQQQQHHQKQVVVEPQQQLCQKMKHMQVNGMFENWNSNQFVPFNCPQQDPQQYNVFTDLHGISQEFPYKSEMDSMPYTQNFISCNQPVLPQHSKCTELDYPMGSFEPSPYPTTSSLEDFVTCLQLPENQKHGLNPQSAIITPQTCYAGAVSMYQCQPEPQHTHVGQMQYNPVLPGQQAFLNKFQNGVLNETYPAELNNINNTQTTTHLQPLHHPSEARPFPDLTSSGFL
Sequence of Peroxisome proliferator-activated receptor gamma (Homo sapiens) (P37231 whole entry, looked up): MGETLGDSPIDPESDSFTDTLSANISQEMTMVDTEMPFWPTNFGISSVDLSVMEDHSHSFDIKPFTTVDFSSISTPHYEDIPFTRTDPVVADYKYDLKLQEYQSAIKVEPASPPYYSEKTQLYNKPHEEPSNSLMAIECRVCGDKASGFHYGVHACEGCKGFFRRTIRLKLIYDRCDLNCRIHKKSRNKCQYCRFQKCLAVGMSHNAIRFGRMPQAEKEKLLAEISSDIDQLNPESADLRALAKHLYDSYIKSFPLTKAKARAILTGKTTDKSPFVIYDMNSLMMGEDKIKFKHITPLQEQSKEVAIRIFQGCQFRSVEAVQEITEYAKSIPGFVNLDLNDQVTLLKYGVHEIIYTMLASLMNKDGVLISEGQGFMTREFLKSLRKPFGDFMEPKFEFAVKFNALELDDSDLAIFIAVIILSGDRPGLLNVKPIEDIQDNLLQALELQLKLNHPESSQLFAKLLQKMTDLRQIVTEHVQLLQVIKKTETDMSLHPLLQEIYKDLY

SMILES	Potency [1]	Potency [2]	Potency [3]	Potency [4]	Potency [5]	Potency [6]	Potency [7]	outcome [8]	Potency [9]
O=C(O)/C=C/C(O)c1ccc(Cl)cc1 (stereo not drawn)	inactive	inactive	inactive	–	–	–	–	–	–
CCCOC(=O)c1ccc(O)cc1	inactive	inactive and 23 µM (active)	–	inactive	17.2 µM (active)	inactive	inactive	inactive	–
COc1cc(/C=C/C(=O)CC(=O)/C=C/c2ccc(O)c(OC)c2)ccc1O	inactive	inactive	–	inactive and 27.5 µM (active)	–	54.8 µM (active)	–	–	43.9 µM (active)
Cc1cc(F)ccc1-c1cc(N2CC[C@@H](O)[C@H]2CO)ncc1N(C)C(=O)C(C)(C)c1cc(C(F)(F)F)cc(C(F)(F)F)c1	42.6 µM (active)	inactive	–	38 µM (active)	–	21.4 µM (active)	19.2 µM (active)	–	43 µM (active)
N#Cc1nc(Cl)c(Cl)c(Cl)c1Cl	7.7 µM (active)	inactive	–	54.5 µM (active)	–	6.11 µM (active)	2.19 µM (active)	–	4.36 µM (active)
CC(C)c1ccc2sc3ccccc3c(=O)c2c1	inactive	30.6 µM (active)	–	inactive	9.69 µM (active)	inactive	–	–	inactive
C=CC[N@@+]12CC[C@@]34c5ccccc5N5/C=C6/[C@H]7C[C@H]8[C@@]9(CC[N@@+]8(CC=C)C/C7=C/CO)c7ccccc7N(/C=C(/[C@@H](C[C@@H]31)/C(=C\CO)C2)[C@H]54)[C@@H]69	inactive	inactive	inactive	–	–	–	–	–	–
CC(C)[C@H](NC(=O)[C@H](CC(=O)O)NC(=O)[C@H](CCCCN)NC(=O)[C@@H](N)CCCN=C(N)N)C(=O)N[C@@H](Cc1ccc(O)cc1)C(=O)O (H-RKDVY-OH)	inactive	inactive	inactive	–	–	–	–	–	–
NCC[C@H](O)C(=O)N[C@@H]1C[C@H](N)[C@@H](O[C@H]2O[C@H](CN)CC[C@H]2N)[C@H](O)[C@H]1O[C@H]1O[C@H](CO)[C@@H](O)[C@H](N)[C@H]1O	inactive	inactive	inactive	–	–	–	–	–	–
SC1CCCCC1	inactive	inactive	inactive	–	–	inactive	inactive	inactive	inactive
O=P(O)(O)C(O)(Cn1ccnc1)P(=O)(O)O	inactive	inactive	inactive	–	–	–	–	–	–
C=C1C(CCl)(CCl)C2(Cl)C(Cl)C(Cl)C1(Cl)C2(Cl)Cl (stereo not drawn)	53.8 µM (active)	inactive	–	–	–	60.4 µM (active)	54.3 µM (active)	–	54.3 µM (active)
O=C(O)c1cc(O)c2c(c1)[C@H]([C@H]1c3cc(C(=O)O)cc(O)c3C(=O)c3c(O[C@@H]4O[C@H](CO)[C@@H](O)[C@H](O)[C@H]4O)cccc31)c1cccc(O[C@@H]3O[C@H](CO)[C@@H](O)[C@H](O)[C@H]3O)c1C2=O	inactive	inactive	inactive	–	–	–	–	–	–
CC(C)Cc1ccc([C@H](C)C(=O)O)cc1	inactive	inactive	inactive	–	–	–	–	–	–
S=C1NC=NC2N=CNC12 (stereo not drawn)	inactive	30.6 µM (active)	–	inactive	4.86 µM (active)	8.63 µM (active)	inactive	–	–
CC1CCCC(C)N1NC(=O)c1ccc(Cl)c(S(N)(=O)=O)c1 (stereo not drawn)	inactive	inactive	inactive	–	–	–	–	–	–
C=C(Nc1ccc(OCC)cc1)Nc1ccc(OCC)cc1	inactive	inactive	inactive	–	–	–	–	–	–
CN(C/C=C/c1ccccc1)Cc1cccc2ccccc12	inactive	inactive	inactive	–	inactive	inactive	inactive	inactive	inactive
CC1(C)CCC(NC(=O)[C@@H](N)CCC(=O)O)CC1	inactive	inactive	inactive	–	–	–	–	–	–
CN1CCN(CCCN2c3ccccc3Sc3ccc(C(F)(F)F)cc32)CC1	29.8 µM (active)	inactive	–	–	–	15 µM (active)	29.8 µM (active)	–	29.8 µM (active)
OCl	inactive	inactive	inactive	–	–	–	–	–	–
O=c1[nH]c(=O)n([C@H]2C[C@H](O)[C@@H](CO)O2)cc1/C=C/Br	inactive	inactive	inactive	–	–	–	–	–	–
CCSCC	inactive	inactive	inactive	–	inactive	inactive	inactive	–	inactive
O=C1c2ccccc2CN2C(=O)c3ccccc3CN12	inactive	inactive	inactive	–	–	–	–	–	–
C[C@H]1O[C@@H](O[C@H]2CC[C@@]3(C)[C@H](CC[C@@H]4[C@@H]3C[C@@H](O)[C@]3(C)[C@@H](C5=CC(=O)OC5)CC[C@]43O)C2)C[C@H](O)[C@@H]1O[C@H]1C[C@H](O)[C@H](O[C@H]2C[C@H](O)[C@H](O[C@@H]3O[C@H](CO)[C@@H](O)[C@H](O)[C@H]3O)[C@@H](C)O2)[C@@H](C)O1	inactive	inactive	–	inactive	–	0.075 µM (active)	1.06 µM (active)	–	0.15 µM (active)
